What all share (test): NCI-60 one-dose screen, 48 h (100 = growth as untreated, 0 = no growth, -100 = all killed)
Conditions in all cases: 10 µM unless noted

Assay [1] relates to SK-MEL-2 melanoma.
For assay [2], the system named is EKVX NSCLC.
The test system of assay [3] is SN12C renal.
Assay [4] deals with UO-31 renal.
For assay [5], the system named is TK-10 renal.
The subject of assay [6] is ACHN renal.
For assay [7], the system named is CAKI-1 renal.
Assay [8] relates to A498 renal.
For assay [9], the system named is CCRF-CEM leukemia.
For assay [10], the system named is MOLT-4 leukemia.
Assay [11] relates to SR leukemia.
Assay [12] concerns RPMI-8226 leukemia.
Assay [13] concerns OVCAR-8 ovarian.
Assay [14] concerns OVCAR-5 ovarian.
Assay [15] concerns OVCAR-4 ovarian.
Assay [16] concerns SK-OV-3 ovarian.
The subject of assay [17] is IGROV1 ovarian.
Assay [18] deals with OVCAR-3 ovarian.
Assay [19] relates to NCI/ADR-RES ovarian.
In assay [20] the test system is HS 578T breast.

Each structure is given as a SMILES string. About 83,000 compounds went through this panel and 20% of them were active in at least one assay; those are over-represented in the sample as a whole.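 Treatment: one concentration, 48 hours, 96-well format. Scoring: percent growth, with anything below 10 considered active.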 Unmarked numbers belong to inactive results. Calls of active or inactive are those of the source.

Consider `O=C(CSc1nnc(-c2ccc(-c3nc4ccccc4[nH]3)cc2)o1)Nc1ccc(Br)cc1`, for which the growth in assay [1] is 41.4%; in assay [2] it was 27.1%; in assay [3], 21.9%; in assay [4], 63.2%; in assay [5] it was 56.7%; in assay [6] it was -60.9% (active). Further, the growth in assay [7] was 25.2%; in [8] it was 109%; in assay [9], 23%; in assay [10], 4.27% (active); in assay [11] it was 5.23% (active); in assay [12] it was 7.82% (active). For the same compound, the growth was 4.46% (active) in [13]; 44.7% in [14]; 54.3% in assay [15]; 79% in assay [16]; 35.8% in assay [17]; 34.2% in [18]. In addition, the growth in assay [19] is 21.5%.

Regarding `Nc1nc(-c2ccccc2)c(N=Nc2ccc(Cl)cc2Cl)s1`, the growth was -61.1% (active) in assay [1]; -30.5% (active) in [2]; -95% (active) in assay [3]; -20% (active) in [4]; -13.9% (active) in [5]; -31.2% (active) in [6]. Besides, the growth was -34.3% (active) in assay [7]; -16.8% (active) in [8]; -0.55% (active) in [9]; -24.6% (active) in [10]; -33.6% (active) in assay [11]; 7.32% (active) in assay [12]. The growth is 12.1% in [13]; -61.9% (active) in assay [14]; -2.75% (active) in assay [15]; 7.41% (active) in assay [16]; -29.7% (active) in assay [17]; -70.3% (active) in assay [18]. Moreover, the growth in assay [19] is -57% (active).

`O=C(N/N=C/c1ccc(Br)o1)c1[nH]c2ccc(Br)cc2c1-c1ccccc1`: the growth is 3.4% (active) in assay [1]; 12.6% in assay [2]; -59.1% (active) in [3]; -34% (active) in assay [4]; 9.96% (active) in assay [5]; -21.3% (active) in assay [6]. In addition, the growth is 2.87% (active) in assay [7]; -7.37% (active) in assay [8]; 4.07% (active) in assay [9]; -0.952% (active) in assay [10]; 5.02% (active) in assay [11]; 10.6% in [12]. Further, the growth in assay [13] is -35.9% (active); in [14], -21.8% (active); in assay [15], -17.2% (active); in assay [16] it was 22%; in [17], 5.42% (active); in [18], -28.6% (active). Further, the growth in assay [19] was -41.6% (active).

`Cc1nc(Nc2ccccn2)sc1C1=NNC(c2ccccc2F)C1` (stereo not drawn): the growth in [1] was 62.1%; in assay [2] it was 72.4%; in assay [3] it was 57.9%; in [4], 48%; in assay [5], 119%; in [6], 56.5%. Also, the growth was 61.8% in assay [7]; 101% in assay [8]; 19.1% in assay [9]; 25.4% in assay [10]; 12.4% in assay [11]; 30.4% in assay [12]. The growth in assay [13] was 68%; in assay [14], 82.8%; in assay [15] it was 74.8%; in assay [16], 98.3%; in assay [18], 24.8%; in assay [20], 87.6%. The growth in assay [19] was 20.9%.

For the compound `O=C(Cc1c(-c2ccccc2[N+](=O)[O-])n(-c2ncnc3c2c(-c2ccccc2)c(-c2ccccc2)n3Cc2ccccc2)[nH]c1=O)c1ccc(Cl)c(Cl)c1`, the growth in [1] is -22.4% (active); in assay [2], 14.6%; in assay [3], 12.6%; in assay [4] it was 41.7%; in assay [5], 38.5%; in assay [6] it was 25.4%. In addition, the growth is 9.03% (active) in [7]; 56.1% in [8]; 13.2% in [9]; 24.1% in assay [10]; 14.2% in assay [11]; -3.03% (active) in assay [12]. Also, the growth is 25.5% in assay [13]; 55.1% in assay [14]; 19.2% in [15]; 39.3% in assay [16]; 25.2% in assay [17]; 14.2% in assay [18]. The growth in [19] is 50.7%.

With `O=C1Nc2cc(-c3ccc(NS(=O)(=O)c4ccc(C(F)(F)F)cc4)cc3)ccc2/C1=C/c1ccc[nH]1`, the growth is 22.5% in [1]; 19.5% in [2]; 4.64% (active) in assay [3]; 31.1% in [4]; 32.5% in assay [5]; 31.1% in assay [6]. Moreover, the growth in assay [7] is 32.9%; in [8] it was 28.9%; in assay [9] it was 18.5%; in assay [10] it was 6.52% (active); in assay [11], 4.6% (active); in assay [12], 26%. The growth was 57% in assay [13]; 45.1% in [14]; 31.5% in [15]; 57.7% in [16]; 61.3% in [17]; 39.8% in [18]. Further, in [19], the growth is 40.5%.

For `CS(=O)(=O)Nc1cncc(-c2ccc3ncnc(NCc4ccccc4)c3c2)c1`, the growth in assay [1] was -8.92% (active); in assay [2], 55.2%; in assay [3], 34.8%; in assay [4], 52.7%; in [5], 63%; in assay [6], 77.5%. In addition, the growth in assay [7] was 60.7%; in assay [8] it was 63.8%; in assay [9], 17%; in assay [10] it was -26% (active); in assay [11] it was 6.25% (active); in assay [12], 52%. The growth in assay [13] is 49.2%; in [14], 42.6%; in assay [15], 44.8%; in assay [16], 67.6%; in assay [18], 33.6%; in assay [20], -5.05% (active). Moreover, the growth in assay [19] was 89%.

(Values after PubChem BioAssay (NCI).)
